We go through 42 compounds from article PMC4336329 (PLoS ONE, 2015).

About 14,000 (4.5%) of roughly 310,000 compounds showed an effect of 50% or more. Effects have a minus sign here. The full list was thinned out, with strong results kept by preference.
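Note: peak tail current of the secondary pulse compared with the same well before compound.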

The target of the assay is human ether-à-go-go-related gene (hERG) potassium channel (human, UniProt Q12809). Kind of assay: primary screen, population patch clamp on CHO cells stably expressing hERG; higher = less effect of the substance.
human ether-à-go-go-related gene (hERG) potassium channel, sequence (Q12809 whole entry, looked up): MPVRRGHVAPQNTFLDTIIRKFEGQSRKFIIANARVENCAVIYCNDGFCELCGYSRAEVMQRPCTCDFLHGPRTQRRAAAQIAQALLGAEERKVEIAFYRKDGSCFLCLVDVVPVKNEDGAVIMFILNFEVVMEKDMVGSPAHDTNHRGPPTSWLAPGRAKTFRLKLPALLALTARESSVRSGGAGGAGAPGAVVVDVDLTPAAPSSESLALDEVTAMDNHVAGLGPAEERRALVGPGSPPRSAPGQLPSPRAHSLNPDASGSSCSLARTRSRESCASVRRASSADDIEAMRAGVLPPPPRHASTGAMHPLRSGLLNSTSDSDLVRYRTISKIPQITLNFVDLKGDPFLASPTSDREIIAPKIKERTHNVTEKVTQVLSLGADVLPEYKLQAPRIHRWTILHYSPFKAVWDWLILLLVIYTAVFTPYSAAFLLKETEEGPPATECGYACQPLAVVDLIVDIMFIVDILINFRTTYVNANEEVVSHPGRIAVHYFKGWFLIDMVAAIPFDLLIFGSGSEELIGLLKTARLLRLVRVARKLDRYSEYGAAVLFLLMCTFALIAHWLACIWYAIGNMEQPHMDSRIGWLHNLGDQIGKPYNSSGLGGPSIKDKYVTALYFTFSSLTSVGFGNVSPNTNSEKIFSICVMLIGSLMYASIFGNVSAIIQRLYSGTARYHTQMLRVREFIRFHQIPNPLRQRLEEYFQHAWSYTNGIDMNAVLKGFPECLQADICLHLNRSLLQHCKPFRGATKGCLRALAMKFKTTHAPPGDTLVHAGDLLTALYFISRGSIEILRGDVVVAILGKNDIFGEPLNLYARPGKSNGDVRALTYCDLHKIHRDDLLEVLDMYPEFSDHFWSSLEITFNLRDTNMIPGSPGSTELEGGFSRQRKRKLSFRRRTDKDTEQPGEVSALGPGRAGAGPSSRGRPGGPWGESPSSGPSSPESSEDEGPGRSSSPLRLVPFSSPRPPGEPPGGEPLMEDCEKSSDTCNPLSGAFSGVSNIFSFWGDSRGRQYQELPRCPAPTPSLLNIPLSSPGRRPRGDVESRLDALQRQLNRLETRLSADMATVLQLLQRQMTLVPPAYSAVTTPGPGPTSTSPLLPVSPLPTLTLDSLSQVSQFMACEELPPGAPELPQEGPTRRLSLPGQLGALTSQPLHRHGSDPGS
Regarding `Cc1csc(NC(=O)c2cccnc2)n1`, the “hERG current change (%, negative = inhibition) at 10uM” value is 13.5%.

As to `O=[N+]([O-])c1ccc(C(=S)N2CCN(Cc3ccccc3)CC2)cc1`, the “hERG current change (%, negative = inhibition) at 10uM” value is listed as -57.6%.

For the compound `COc1ccc(-c2nc(CS(=O)CC(=O)NCc3ccccn3)c(C)o2)cc1` (stereo not drawn), the “hERG current change (%, negative = inhibition) at 10uM” value turned out to be 6.44%.

Regarding `O=C(C[n+]1cn(C(F)F)c2ccccc21)c1ccc(OC(F)F)cc1.[Br-]`, the “hERG current change (%, negative = inhibition) at 10uM” value is on record as -74.9%.

For `N#CC1(NC(=O)COc2ccc3oc4ccccc4c3c2)CCCCC1`, the “hERG current change (%, negative = inhibition) at 10uM” value was 12.1%.

As for `COCC(C)NC(=O)CSc1nc2nn(-c3ccccc3)c(=O)c-2c2n1CCCCC2` (stereo not drawn), the “hERG current change (%, negative = inhibition) at 10uM” value is 8.5%.

As to `COc1ccc(C(=O)CSc2ccc(-c3ccco3)nn2)cc1`, the “hERG current change (%, negative = inhibition) at 10uM” value was -78.1%.

In the case of `Cc1ccc(C)c(Cn2c3ccccc3c3cnn(CC(=O)NCCCN4CCCCC4)c(=O)c32)c1`, the “hERG current change (%, negative = inhibition) at 10uM” value was -71.9%.

For `O=[N+]([O-])c1ccc(/C=N/Nc2nc(N3CCCCC3)nc(N3CCCCC3)n2)o1`, the “hERG current change (%, negative = inhibition) at 10uM” value is recorded as -18.1%.

Regarding `CC(=O)c1ccc(N2CCN(C(=O)CN3C(=O)NC4(CCCCC4)C3=O)CC2)c(F)c1`, the “hERG current change (%, negative = inhibition) at 10uM” value is recorded as 0.416%.

For `N=c1c(C(=O)NCc2ccco2)cc2c(=O)n3ccccc3nc2n1C1CCCC1`, the “hERG current change (%, negative = inhibition) at 10uM” value is -77%.

Regarding `O=C(c1ccccc1F)N1CCCC(C(=O)N2CCc3ccccc3C2)C1` (stereo not drawn), the “hERG current change (%, negative = inhibition) at 10uM” value was determined as -8.64%.

In the case of `CSc1nnc2c3ccccc3n(CCc3ccccc3)c2n1`, the “hERG current change (%, negative = inhibition) at 10uM” value is given as -12.1%.

`CCOC(=O)C1CCN(C(=O)CNC(=O)c2nn(-c3ccc(OC)c(OC)c3)c(=O)c3ccccc23)CC1`: the “hERG current change (%, negative = inhibition) at 10uM” value is -2.02%.

Turning to `NC(=O)[C@H]1CC2(CC(c3cccc(NC(=O)[C@H]4CCC(=O)N4)c3)=NO2)CN1C(=O)c1ccccc1C(=O)c1ccccc1` (stereo partly drawn), the “hERG current change (%, negative = inhibition) at 10uM” value was determined as 14.7%.

Turning to `COc1ccc(NC(C)=O)c(C)c1`, the “hERG current change (%, negative = inhibition) at 10uM” value is listed as 18.2%.

Turning to `Cc1nonc1OCCNCCNc1ccccc1[N+](=O)[O-]`, the “hERG current change (%, negative = inhibition) at 10uM” value is on record as -23.4%.

Turning to `CN1OC(Cn2cc(C#N)c(=O)n(C)c2=O)CC1c1ccccc1` (stereo not drawn), the “hERG current change (%, negative = inhibition) at 10uM” value is 12.5%.

Regarding `CN1CCN(C(=O)c2cc3sc4ccccc4c3s2)CC1`, the “hERG current change (%, negative = inhibition) at 10uM” value was -15.5%.

As to `CCCNC(=O)c1n[nH]c2c1CC(C(C)(C)CC)CC2` (stereo not drawn), the “hERG current change (%, negative = inhibition) at 10uM” value is recorded as 1.27%.

Take `CCC(=O)c1cc(F)ccc1OCC(=O)N1CCN(c2ccc(F)cc2)CC1`: the “hERG current change (%, negative = inhibition) at 10uM” value is on record as -72.1%.

As to `CN(CC(CC(=O)Nc1nncs1)c1ccccc1)S(=O)(=O)c1ccccc1` (stereo not drawn), the “hERG current change (%, negative = inhibition) at 10uM” value was -14.2%.

With `O=C(NC1CC2CCCC(C1)N2S(=O)(=O)c1ccccc1)c1ccccc1` (stereo not drawn), the “hERG current change (%, negative = inhibition) at 10uM” value is -44%.

Turning to `Cl.O=C1c2cccc3c2[C@H](CCC3)CN1[C@@H]1CN2CCC1CC2`, the “hERG current change (%, negative = inhibition) at 10uM” value came out at -46.2%.

In the case of `Cc1ccc(NC(=O)CNC(=O)c2ccco2)cc1Cl`, the “hERG current change (%, negative = inhibition) at 10uM” value turned out to be 17%.

Take `Br.COc1c2c(cc3c1OCO3)CCN(C)C2`: the “hERG current change (%, negative = inhibition) at 10uM” value turned out to be 0.899%.

As to `COC(C(=O)N/N=C(\C)CC(=O)Nc1ccc(N(C)C)cc1)c1ccccc1` (stereo not drawn), the “hERG current change (%, negative = inhibition) at 10uM” value was 15.3%.

`COc1ccc(S(=O)(=O)N2CCN(CC(=O)NC3CCCC3)CC2)cc1`: the “hERG current change (%, negative = inhibition) at 10uM” value is 0.823%.

For `COc1ccc(-n2nc(C(=O)NCC(=O)NCc3ccccc3OC)c3ccccc3c2=O)c(OC)c1`, the “hERG current change (%, negative = inhibition) at 10uM” value is listed as 7.07%.

As to `COc1ccc(C(=O)NCC(=O)OCC(=O)c2ccc3c(c2)NC(=O)CO3)cc1`, the “hERG current change (%, negative = inhibition) at 10uM” value is -65.1%.

Turning to `O=C(CSc1nnc(-c2ccccc2Br)o1)N1CCN(C(=O)c2ccco2)CC1`, the “hERG current change (%, negative = inhibition) at 10uM” value is listed as -40.9%.

Consider `O=C(c1ccc([N+](=O)[O-])cc1)N1CCSC1c1ccccc1` (stereo not drawn), for which the “hERG current change (%, negative = inhibition) at 10uM” value is recorded as -39.3%.

`CCOC(=O)C1=C(COc2ccc(F)cc2Cl)NC(=O)NC1c1cc(C)ccc1C` (stereo not drawn): the “hERG current change (%, negative = inhibition) at 10uM” value worked out at 10.6%.

`O=C(CC1C(=O)NCCN1C(=O)c1ccc([N+](=O)[O-])cc1)Nc1ccc(F)cc1` (stereo not drawn): the “hERG current change (%, negative = inhibition) at 10uM” value is -21.8%.

Regarding `CCOC(=O)C1(CC2CC2)CCN(C(=O)c2ocnc2C)CC1`, the “hERG current change (%, negative = inhibition) at 10uM” value was found to be 7.25%.

With `CC(C)[C@@H]1CC[C@@H](C)C[C@H]1OC(=O)C[n+]1cc(-c2ccc(Cl)cc2)n2c1CCCCC2.[Cl-]`, the “hERG current change (%, negative = inhibition) at 10uM” value was -60.1%.

Take `CCN1/C(=C/C(=O)c2ccco2)Sc2ccccc21`: the “hERG current change (%, negative = inhibition) at 10uM” value was 8.09%.

In the case of `CCCn1c(N2CCN(CC(=O)NCc3cccs3)CC2)nc2ccccc21`, the “hERG current change (%, negative = inhibition) at 10uM” value is on record as -74.7%.

With `O=c1c2ccccc2[nH]c(=S)n1CCCN1CCOCC1`, the “hERG current change (%, negative = inhibition) at 10uM” value was 8.73%.

Take `Cc1ccc(S(=O)(=O)N(Cc2cccc(C(F)(F)F)c2)C(=O)N2CCN(C)CC2)cc1`: the “hERG current change (%, negative = inhibition) at 10uM” value is reported as 10.3%.

Consider `CC(C)CC1c2[nH]c3ccccc3c2CCN1C(=O)c1cnccn1` (stereo not drawn), for which the “hERG current change (%, negative = inhibition) at 10uM” value is 3.61%.

For the compound `COc1ccc(CN2CC(C(=O)NCCC(C)C)CC2=O)cc1` (stereo not drawn), the “hERG current change (%, negative = inhibition) at 10uM” value is 10.5%.
